# High-throughput results deposited in PubChem BioAssay by Columbia University Molecular Screening Center.
# cytoskel mod: modifiers of cytoskeleton assembly. HUVEC TNFa F-actin phalloidin imaging, high content. inhibition, % at 2 µM. AID 836. 91,000 compounds, 0.18% hits;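 active means inhibition above the batch mean plus 3 SD and confirmed as a hit by visual image inspection, cut at about 30% in these data, passing the limit was not always enough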
# VCAM1 TNFa inh: reduces TNF alpha induced VCAM1 expression in HUVEC | 95,000 compounds, 0.48% hits | inhibition, % at 2 µM | HUVEC TNFa-induced VCAM-1 immunofluorescence, high-content imaging;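 active means inhibition above the batch mean plus 3 SD, with images confirmed as a hit by eye, cut at about 37% in these data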
# TNFa cytotox: toxic to HUVEC cells under TNF alpha stimulation; 93,000 compounds, 0.17% hits; AID 848; cell count reduction, % at 2 µM; HUVEC TNFalpha-stimulated, Hoechst cell count, imaging;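 active means cell count reduction exceeding the screen mean by over 5 SD, scaled to untreated wells per plate, cut at about 78% in these data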;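 further: cells counted after 24 h of TNF alpha exposure following the 1 h pretreatment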
# E-sel TNF inh: TNF alpha driven E-selectin expression inhibition; AID 1246; inhibition, % at 2 µM; HUVEC TNFa-induced E-selectin immunofluorescence, high content; 120,000 compounds, 0.71% hits;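 active means inhibition above the batch mean plus 3 SD, and confirmed as a hit on visual image review, cut at about 43% in these data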
# A number is an active result; 0 = inactive; - = no result shown. Compounds with a hit are over-represented: about 1% of the library has one in this group of screens.
SMILES,cytoskel mod,VCAM1 TNFa inh,TNFa cytotox,E-sel TNF inh
O=C(C1CCC1)N1CCc2cc(S(=O)(=O)Nc3ccc4c(c3)OCCO4)ccc21,0,83,0,0
CC1Nc2nc(N(C)C)[nH]c(=O)c2NC1C (centres undefined),-,-,-,0
COc1ccc(-c2nc(CS(=O)CC(=O)NCc3cccnc3)c(C)o2)cc1 (centres undefined),0,0,82,-
CCOc1ccc(-c2nnc3n2N=C(c2ccc(OC)cc2)CS3)cc1,0,0,0,-
N#Cc1cc2sc3nnc(-c4ccncc4)n3c2cc1C#N,-,-,-,58
CSc1ccc(S(=O)(=O)NCCSc2ccccn2)cc1,-,-,-,0
CC(=O)N1CCC2(CC1)C(C#N)=C(N)Oc1c2sc2nc(C)cc(C)c12,-,-,-,0
COc1ccc(Cn2nnnc2C(c2cccs2)N2CCSCC2)cc1 (centres undefined),0,87,88,-
Cc1cccc(C)c1NC(=O)NC1(C(=O)NCCN2CCOCC2)CCCCC1,-,-,-,0
Cn1c(=O)c(=O)n(C)c2cc(S(=O)(=O)N3CCc4ccccc43)ccc21,0,0,0,57
COc1ccc(-c2nc(CNS(=O)(=O)c3ccc(OC)c(OC)c3)cs2)cc1,0,0,0,58
Cc1cc(/C=C(\C#N)C(=O)NCCc2c[nH]c3ccccc23)c(C)n1C,-,-,-,0
CCCN(CCC)S(=O)(=O)c1ccc(NS(=O)(=O)c2ccc(F)cc2)cc1,0,0,0,0
C=CCNC(=O)c1cc(Cl)cc(Cl)c1,-,-,-,0
CCn1c(SCC(=O)Nc2ccccc2OC)nnc1-c1cnccn1,0,0,0,62
COc1ccccc1NC(=O)c1ccc(-n2cccn2)nc1,0,0,0,0
CCc1ccccc1NC(=S)N1CCC(C(=O)c2ccc(F)cc2)CC1,0,0,0,0
c1csc(C(c2nnnn2C2CCCC2)N2CCOCC2)c1 (centres undefined),-,-,-,0
O=S(=O)(Nc1ccc2c3c(cccc13)CC2)c1ccc(F)cc1,0,0,0,0
Cc1ccc(C(C)n2cc(C(=O)NCCN3CCN(C)CC3)nn2)cc1 (centres undefined),0,0,0,71
COc1ccccc1C(=O)NC(CCSC)C(=O)OCC(=O)NC(=O)NCc1ccco1 (centres undefined),-,-,-,97
CCSc1c(-c2ccccc2)nc2c(C)cccc2c1C(=O)O,0,0,0,0
CC(Sc1nncs1)C(=O)NCC(=O)Nc1ccc(F)c(F)c1F (centres undefined),-,-,-,0
CCCCCCCCCCn1c2c(c(=N)c3c1CCC3)CCC2,0,87,0,-
COc1ccccc1/C(C)=N/NC(=S)NCc1ccccc1,-,-,-,0
SMILES,cytoskel mod,VCAM1 TNFa inh,TNFa cytotox,E-sel TNF inh
CCC(=O)N1CCc2cc(S(=O)(=O)Nc3ccc4c(c3)OCCO4)ccc21,0,0,0,0
COc1ccccc1OCCCCN1CCN(C(c2ccccc2)c2ccccc2)CC1,-,-,-,0
COc1ccccc1C(=O)NC(CCSC)C(=O)NCC(c1ccco1)N(C)C (centres undefined),0,0,0,-
CCn1c(=O)c2c(n3cnnc13)-c1ccccc1CC21CCCCC1,41,0,0,0
COc1ccc(-c2ccc(C(=S)N3CCN(C(C)=O)CC3)o2)cc1,0,0,0,64
COC(=O)c1nnn(-c2ccc(Cl)c(Cl)c2)c1C(=O)OC,-,-,-,73
CSc1ccc(S(=O)(=O)Nc2ccc3c4c(cccc24)CC3)cc1,0,44,0,0
CCOC(=O)C1C(=O)CC(C)(O)C(C(=O)OCC)C1c1ccc(OC)cc1 (centres undefined),0,0,0,-
O=C(NC(=S)Nc1ccccc1O)c1ccc(-c2ccc(Cl)cc2)o1,0,0,0,0
O=C(COC(=O)/C=C/c1ccccc1Cl)NC(=O)Cc1ccccc1,-,-,-,0
Cc1ccc(-n2cc(CNCCc3ncc(C)[nH]3)c(-c3ccc(F)cc3)n2)cc1,-,-,-,0
COc1cc(/C=C(/C#N)C(=O)NCCc2c[nH]c3ccccc23)ccc1OCc1ccccc1F,0,37,0,0
O=C(NNC(=O)c1ccc([N+](=O)[O-])o1)c1ccccc1,0,0,0,0
Cc1c(NC(=O)CN2CC(C)OC(C)C2)c(=O)n(-c2ccccc2)n1C (centres undefined),0,0,0,66
CS(=O)(=O)C1=NSC2=NC(=O)/C(=C\c3cccn3-c3ccc(Cl)cc3)C(=N)N21,-,-,-,100
CCOC(=O)/C=C/S(=O)(=O)c1ccc(NC(C)=O)cc1,0,0,0,76
Cc1cc(S(=O)(=O)NCCN2CCOCC2)c(C)s1,65,0,0,0
Cc1cccc(NC(=S)Nc2ccccn2)c1C,-,-,-,62
COc1ccc2c(c1)-c1nc(/N=C/c3ccc(O)c(OC)c3)sc1CC2,-,-,-,0
CC1(C)CC(=O)c2c(O)cc(OCc3ccc([N+](=O)[O-])cc3)cc2O1,0,0,-,0
CCn1cc(C(=O)NCc2ccco2)c(=O)c2cc(S(=O)(=O)N3CCc4ccccc4C3)ccc21,0,0,0,100
